Common to all, as to test: DAPPL (digital affinity profiling via proximity ligation, sequencing); 10 mM Tris-HCl pH 7.5, 50 mM NaCl, 1 mM DTT, 4% glycerol, room temperature, 30 min; GST-TFs on glutathione beads, 16-mer random dsDNA library, 0.1% formaldehyde crosslink after washing; high values mean tight binding
Settings in all cases: protein: recombinant; tags: N-terminal GST; dsDNA, one strand shown

The target in one assay is T1, ERF (Homo sapiens, UniProt P50548 1-548).
T1 sequence: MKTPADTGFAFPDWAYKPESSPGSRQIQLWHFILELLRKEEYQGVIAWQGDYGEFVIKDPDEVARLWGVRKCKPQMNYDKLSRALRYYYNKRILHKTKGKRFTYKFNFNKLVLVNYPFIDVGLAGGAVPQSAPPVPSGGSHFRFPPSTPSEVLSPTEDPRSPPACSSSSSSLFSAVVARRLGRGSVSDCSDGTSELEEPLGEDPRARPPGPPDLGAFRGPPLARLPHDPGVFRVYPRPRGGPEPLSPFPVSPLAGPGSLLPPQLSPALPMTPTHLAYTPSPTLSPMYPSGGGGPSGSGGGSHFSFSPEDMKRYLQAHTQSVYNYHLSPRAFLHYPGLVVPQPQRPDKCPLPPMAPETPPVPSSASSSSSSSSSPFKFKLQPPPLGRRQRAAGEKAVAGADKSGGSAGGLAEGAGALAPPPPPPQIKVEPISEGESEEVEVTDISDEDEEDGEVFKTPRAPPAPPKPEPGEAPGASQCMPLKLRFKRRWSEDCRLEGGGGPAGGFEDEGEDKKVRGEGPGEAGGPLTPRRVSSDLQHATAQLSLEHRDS
The gist of the method:
(§1)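 In yeast, human transcription factors were expressed with a GST fusion, then pulled down on glutathione beads and given DNA barcodes. Pooled with a tag-only sample, they were exposed to 200 nmole of a 16-mer random double-stranded DNA library (Tris/NaCl/DTT/glycerol buffer, room temperature, 30 min), washed, crosslinked with 0.1% formaldehyde, proximity-ligated using BsaI/T4 ligase for 1 h at 37 °C, PCR-amplified and read on an Illumina NextSeq500. Each hexamer's frequency of reads for a factor, divided by the matching frequency for the tag-only sample, gives the binding signal.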

Another assay addresses T2, ETV3L (Homo sapiens, UniProt Q6ZN32 1-361).
T2 sequence: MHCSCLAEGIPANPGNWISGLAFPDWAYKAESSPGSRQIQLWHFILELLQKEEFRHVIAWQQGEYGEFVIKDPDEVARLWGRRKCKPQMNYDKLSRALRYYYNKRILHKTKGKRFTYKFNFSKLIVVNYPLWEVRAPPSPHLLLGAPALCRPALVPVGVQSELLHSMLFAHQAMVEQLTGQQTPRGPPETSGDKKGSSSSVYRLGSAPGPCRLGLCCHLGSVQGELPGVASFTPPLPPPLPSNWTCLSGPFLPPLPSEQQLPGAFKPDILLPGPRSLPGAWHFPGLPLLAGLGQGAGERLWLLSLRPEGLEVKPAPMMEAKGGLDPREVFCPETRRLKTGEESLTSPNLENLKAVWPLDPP
The gist of the method:
as §1

For a further assay, the target named is T3, ETS2 (Homo sapiens, UniProt P15036 1-469).
T3 sequence: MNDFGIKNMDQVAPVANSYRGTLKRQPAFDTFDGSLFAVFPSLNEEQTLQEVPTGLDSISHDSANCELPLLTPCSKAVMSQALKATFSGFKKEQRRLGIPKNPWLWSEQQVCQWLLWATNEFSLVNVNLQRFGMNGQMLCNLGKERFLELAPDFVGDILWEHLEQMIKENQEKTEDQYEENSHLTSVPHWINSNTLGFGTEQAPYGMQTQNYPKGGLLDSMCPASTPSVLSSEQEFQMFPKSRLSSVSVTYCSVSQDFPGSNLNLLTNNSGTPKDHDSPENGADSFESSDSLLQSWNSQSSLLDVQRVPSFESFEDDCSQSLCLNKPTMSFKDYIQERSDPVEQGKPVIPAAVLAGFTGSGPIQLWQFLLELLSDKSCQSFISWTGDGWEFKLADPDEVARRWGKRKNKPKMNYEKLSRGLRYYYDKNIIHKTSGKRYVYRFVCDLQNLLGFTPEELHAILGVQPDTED
The gist of the method:
as §1

For another assay, the target named is T4, SPDEF (Homo sapiens, UniProt O95238 1-335).
T4 sequence: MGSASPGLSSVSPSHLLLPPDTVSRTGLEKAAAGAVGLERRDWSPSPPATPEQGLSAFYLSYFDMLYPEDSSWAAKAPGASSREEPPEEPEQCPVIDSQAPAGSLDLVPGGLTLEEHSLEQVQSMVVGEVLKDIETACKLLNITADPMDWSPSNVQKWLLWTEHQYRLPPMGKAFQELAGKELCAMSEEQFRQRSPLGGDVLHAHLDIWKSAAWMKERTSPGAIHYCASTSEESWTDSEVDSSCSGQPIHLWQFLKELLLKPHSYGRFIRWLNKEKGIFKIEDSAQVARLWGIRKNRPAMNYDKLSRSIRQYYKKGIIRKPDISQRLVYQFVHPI
The gist of the method: as §1

The target in another assay is T5, ETV7 (Homo sapiens, UniProt Q9Y603 1-341).
T5 sequence: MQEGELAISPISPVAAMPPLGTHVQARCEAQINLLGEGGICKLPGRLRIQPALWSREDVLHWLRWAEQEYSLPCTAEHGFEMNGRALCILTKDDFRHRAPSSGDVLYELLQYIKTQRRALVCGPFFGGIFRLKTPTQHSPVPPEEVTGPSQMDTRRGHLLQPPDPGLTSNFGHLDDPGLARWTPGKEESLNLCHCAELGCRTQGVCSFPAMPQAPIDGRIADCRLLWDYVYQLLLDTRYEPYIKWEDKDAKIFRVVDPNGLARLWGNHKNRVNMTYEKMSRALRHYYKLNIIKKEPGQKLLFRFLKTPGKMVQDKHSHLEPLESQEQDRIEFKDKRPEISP
The gist of the method:
as §1

A further assay concerns the target T6, ELF5 (Homo sapiens, UniProt Q9UKW6-2 1-255).
T6 sequence: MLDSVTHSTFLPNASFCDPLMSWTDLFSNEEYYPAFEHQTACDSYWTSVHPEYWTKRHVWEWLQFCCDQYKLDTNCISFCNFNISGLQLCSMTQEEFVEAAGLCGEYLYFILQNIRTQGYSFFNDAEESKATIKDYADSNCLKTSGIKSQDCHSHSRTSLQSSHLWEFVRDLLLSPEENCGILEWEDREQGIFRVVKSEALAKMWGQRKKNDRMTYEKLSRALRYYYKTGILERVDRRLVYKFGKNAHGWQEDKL
The gist of the method:
as §1

For another assay, the target named is T7, ETV3 (Homo sapiens, UniProt P41162-2 1-143).
T7 sequence: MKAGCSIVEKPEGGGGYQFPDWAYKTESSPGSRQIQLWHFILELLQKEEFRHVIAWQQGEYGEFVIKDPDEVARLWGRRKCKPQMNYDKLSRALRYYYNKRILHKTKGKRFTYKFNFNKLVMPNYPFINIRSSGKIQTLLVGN
The gist of the method: as §1

Another assay concerns the target ETV6 (Homo sapiens, UniProt P41212 1-452). The gist of the method: as §1

The values below come from paper PMC7862700, “An all-to-all approach to the identification of sequence-specific readers for epigenetic DNA modifications on cytosine”.

Chain of ETV6 (P41212 whole entry): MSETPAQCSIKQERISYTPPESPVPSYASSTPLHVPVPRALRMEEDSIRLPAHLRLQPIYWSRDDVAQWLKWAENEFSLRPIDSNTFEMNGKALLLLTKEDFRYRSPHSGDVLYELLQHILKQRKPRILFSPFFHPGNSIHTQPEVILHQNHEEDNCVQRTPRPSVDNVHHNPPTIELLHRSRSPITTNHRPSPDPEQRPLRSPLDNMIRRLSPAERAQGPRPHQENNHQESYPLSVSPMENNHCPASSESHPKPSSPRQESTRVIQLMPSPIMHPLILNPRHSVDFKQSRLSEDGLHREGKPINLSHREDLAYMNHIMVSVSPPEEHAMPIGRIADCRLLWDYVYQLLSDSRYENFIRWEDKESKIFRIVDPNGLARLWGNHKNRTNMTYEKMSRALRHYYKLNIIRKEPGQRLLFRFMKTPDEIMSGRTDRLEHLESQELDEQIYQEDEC

For TATGTG, the binding signal in the assay with ERF was 1.07 fold enrichment (6-mer frequency, TF over GST control); in the assay with ETV3L, 1.02 fold enrichment (6-mer frequency, TF over GST control); with ETS2 it was 1.07 fold enrichment (6-mer frequency, TF over GST control); in the assay with SPDEF it was 1.09 fold enrichment (6-mer frequency, TF over GST control); in the assay with ETV7 it was 1.04 fold enrichment (6-mer frequency, TF over GST control); in the assay with ELF5 it was 1.01 fold enrichment (6-mer frequency, TF over GST control). The binding signal is 1.09 fold enrichment (6-mer frequency, TF over GST control) in the assay with ETV3 and 1.07 fold enrichment (6-mer frequency, TF over GST control) with ETV6.
Take ACATGT: the binding signal with ERF was 1.15 fold enrichment (6-mer frequency, TF over GST control); with ETV3L, 1.19 fold enrichment (6-mer frequency, TF over GST control); with ETS2, 1.15 fold enrichment (6-mer frequency, TF over GST control); with SPDEF it was 1.19 fold enrichment (6-mer frequency, TF over GST control); with ETV7, 1.16 fold enrichment (6-mer frequency, TF over GST control); in the assay with ELF5 it was 1.12 fold enrichment (6-mer frequency, TF over GST control). Moreover, the binding signal with ETV3 was 1.16 fold enrichment (6-mer frequency, TF over GST control); in the assay with ETV6 it was 1.14 fold enrichment (6-mer frequency, TF over GST control).
Regarding TGACGC, the binding signal is 1.34 fold enrichment (6-mer frequency, TF over GST control) in the assay with ERF; 1.24 fold enrichment (6-mer frequency, TF over GST control) with ETV3L; 1.12 fold enrichment (6-mer frequency, TF over GST control) with ETS2; 1.13 fold enrichment (6-mer frequency, TF over GST control) in the assay with SPDEF; 1.13 fold enrichment (6-mer frequency, TF over GST control) with ETV7; 1.19 fold enrichment (6-mer frequency, TF over GST control) with ELF5. Moreover, the binding signal in the assay with ETV3 is 1.15 fold enrichment (6-mer frequency, TF over GST control); with ETV6, 1.19 fold enrichment (6-mer frequency, TF over GST control).
For CAACTC, the binding signal with ERF was 1.26 fold enrichment (6-mer frequency, TF over GST control); in the assay with ETV3L, 1.22 fold enrichment (6-mer frequency, TF over GST control); in the assay with ETS2, 1.26 fold enrichment (6-mer frequency, TF over GST control); with SPDEF, 1.36 fold enrichment (6-mer frequency, TF over GST control); with ETV7, 1.12 fold enrichment (6-mer frequency, TF over GST control); with ELF5 it was 1.16 fold enrichment (6-mer frequency, TF over GST control). Besides, the binding signal with ETV3 was 1.31 fold enrichment (6-mer frequency, TF over GST control); with ETV6, 1.29 fold enrichment (6-mer frequency, TF over GST control).
For the sequence GGGTTT, the binding signal with ERF is 1.17 fold enrichment (6-mer frequency, TF over GST control); with ETV3L, 1.1 fold enrichment (6-mer frequency, TF over GST control); with ETS2 it was 1.1 fold enrichment (6-mer frequency, TF over GST control); in the assay with SPDEF it was 1 fold enrichment (6-mer frequency, TF over GST control); with ETV7 it was 1.12 fold enrichment (6-mer frequency, TF over GST control); with ELF5, 1.1 fold enrichment (6-mer frequency, TF over GST control). Moreover, the binding signal was 1.18 fold enrichment (6-mer frequency, TF over GST control) in the assay with ETV3 and 1.07 fold enrichment (6-mer frequency, TF over GST control) with ETV6.
As for CGGTCT, the binding signal is 1.21 fold enrichment (6-mer frequency, TF over GST control) with ERF; 1.15 fold enrichment (6-mer frequency, TF over GST control) in the assay with ETV3L; 1.16 fold enrichment (6-mer frequency, TF over GST control) with ETS2; 1.09 fold enrichment (6-mer frequency, TF over GST control) in the assay with SPDEF; 1.11 fold enrichment (6-mer frequency, TF over GST control) with ETV7; 1.1 fold enrichment (6-mer frequency, TF over GST control) with ELF5. Also, the binding signal with ETV3 was 1.22 fold enrichment (6-mer frequency, TF over GST control); with ETV6 it was 1.09 fold enrichment (6-mer frequency, TF over GST control).
